Screening data as filed in PubChem BioAssay.
STAT3 blocker = STAT3 signaling inhibition; 190,000 compounds, 0.89% hits; U3A cells, IL-6 STAT3-luciferase reporter, luminescence; host cell line lacks STAT1; AID 862; inhibition, % at 5.5 µM;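 active = inhibition above the mean inhibition across all screened compounds plus 3 SD, cut at about 44% in these data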;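 note: 0% = DMSO only wells and 100% = 100 µM nifuroxazide control wells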
PPC-1+TRAIL kill = compounds killing PPC-1 cancer cells with TRAIL present (potentiator screen, no TRAIL-free arm). PPC-1 cells + TRAIL, ATPLite viability luminescence. cell killing (% activity), % at 4 µM or 5 µM. 220,000 compounds, 0.41% hits;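 active = cell killing above 50% in the first pass at 4 µM, then a duplicate retest at 5 µM averaging 50% or more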;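 note: plate controls were cells with TRAIL plus DMSO for no effect and medium-only wells lacking cells for full effect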
STAT1 inh = inhibitors of IFN-gamma induced STAT1 signaling | NIH 3T3 STAT1-luciferase reporter, luminescence | inhibition, % at 5.5 µM | 200,000 compounds, 0.35% hits | AID 920;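 active = inhibition above a set limit, the mean inhibition across all tested compounds plus 3 SD, cut at about 34% in these data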;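 note: 0% = IFN-gamma with DMSO and 100% = IFN-gamma with 300 µM nifuroxazide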
TRAIL sens C8 = sensitizes caspase-8 expressing cells to TRAIL. NB7+C8 cells + TRAIL, ATPlite viability luminescence. inhibition (viability loss, TRAIL sensitization), % at 10 µM. 360,000 compounds, 1% hits. AID 624354;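 active = compounds causing at least 50% loss of cell viability in the single-dose screen, relative to plate controls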
Platelet DG rel = modulates dense granule release in human platelets. 300,000 compounds, 0.22% hits. inhibition, %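 (compounds screened at 7.5 µM in platelet-rich plasma)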. human platelet-rich plasma, SFLLRN dense granule ATP release, luminescence. AID 1663;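 active = mean replicate score, as percent of positive control, at or above 50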
* hit, by the source's call; ? = inconclusive; / = no result shown. A selection: hits, their analogues and other compounds. The true share with any hit is near 1.6%.

SMILES	STAT3 blocker	PPC-1+TRAIL kill	STAT1 inh	TRAIL sens C8	Platelet DG rel
Cc1nc2ccccc2nc(C)c1=NOCc1cccc(Cl)c1	/	-5.8	1.3	4.2	-9.0
N#C/C(=C\c1cc(Cl)cc(Cl)c1O)C(=O)NC1CCCCC1	3.7	9.7	0.8	54.1*	10.5
CC(C)(C)CN1CCC(n2nccc2NC(=O)c2ccccc2Cl)CC1	/	/	/	8.1	16.6
CC(=O)Nc1ccc(-c2ccnc3c2CC(C(=O)NCc2ccccc2)O3)cc1 (centres undefined)	/	/	/	9.8	/
CC1Oc2cc3oc4c(O)c(O)ccc4c(=O)c3c(O)c2C1(C)C (centres undefined)	/	/	/	52.7*	-2.9
CCN1CCN(Cc2ccc(NC(=O)c3ccc(C)c(NC(=O)C(=O)c4c[nH]c5ccccc45)c3)cc2C(F)(F)F)CC1	/	-2.3	/	88.9*	-0.8
COc1ccc(Nc2nc(N)nc(CCl)n2)cc1	/	29.7	/	92.3*	-11.5
Cc1ccc(NC(=O)C(C)OC(=O)COc2cccc(C(F)(F)F)c2)cc1 (centres undefined)	/	/	/	5.2	/
COc1cccc(NC(=O)n2ncc3c(C)cccc32)c1	/	/	/	53.3*	36.6
CCOC(=O)c1c(C)oc2c(F)c(F)c(F)c(F)c2c1=O	7.8	21.1	-2.1	94.0*	8.7
O=C(N/N=C/c1ccc[nH]1)c1c[nH]c2ccccc12	/	/	/	78.3*	-5.0
O=C1C(C2=C(O)c3ccccc3C2=O)=Nc2ccccc21	-32.6	17.4	6.1	88.6*	3.6
COCCNc1c(-c2cc3ccc(C)c(C)c3[nH]c2=O)nc2ccccn12	9.9	13.9	-34.4	61.1*	-2.5
O=C(c1ccc(Cl)s1)N1CCc2ccccc21	-12.7	22.8	-56.0	22.9	1.7
CCOC(=O)c1c(C)[nH]c(C2=NNC(=NC3CC3)SC2)c1C	76.0*	19.5	61.2*	32.5	-2.7
O=C(NNC(=O)c1cc(OCC(F)(F)F)ccc1OCC(F)(F)F)c1ccc(Cl)c(Cl)c1	-7.2	5.1	-4.6	66.5*	2.6
Cc1ccccc1NS(=O)(=O)c1ccc(C(=O)NCC(C)(C)N2CCOCC2)cc1	/	/	/	4.4	28.7
COc1ccc(CCCNC(=O)C2Cc3c(-c4ccc5c(c4)OCO5)ccnc3O2)cc1 (centres undefined)	/	/	/	19.5	/
Cc1ccc(/C=C/C(=O)c2ccc([N+](=O)[O-])o2)cc1	/	/	/	/	-2.2
CC(C)NC(=O)C1(C)CN(S(C)(=O)=O)CC(=O)N1CCCN1CCOCC1 (centres undefined)	/	/	/	-12.7	/
Cc1cc2[nH]c3ccccc3c2c(C)n1	-7.3	-6.8	-13.5	5.3	-7.8
CCCCCCc1cc2cc(C(=O)Nc3ccccc3)c(=O)oc2cc1O	-8.5	8.8	-0.3	60.3*	0.3
O=C1OC2(CCCCC2)OC(=O)C1=CNc1ccc2c(c1)OCO2	7.1	18.3	-15.1	-7.9	1.9
COc1ccc2sc(N(CCCN(C)C)C(=O)c3ccc(S(=O)(=O)N4CCc5ccccc5C4)cc3)nc2c1	/	/	/	93.1*	-0.6
N/C(=N\OC(=O)c1ccc(Cl)cc1)c1ccn[nH]1	/	/	/	83.2*	-5.2
SMILES	STAT3 blocker	PPC-1+TRAIL kill	STAT1 inh	TRAIL sens C8	Platelet DG rel
Cc1ccc(OCC(=O)c2cc(C)n(Cc3cccs3)c2C)c([N+](=O)[O-])n1	51.7*	-12.0	42.6*	17.5	-1.1
CC(C)C[C@H](NC(=O)OC(C)(C)C)C(=O)N[C@@H](CO)[C@H](O)[C@@H]1C[C@@H]1C(=O)N(C)C	/	/	/	1.1	5.5
CSc1ccccc1C(=O)Nc1ncc(C)s1	8.9	-9.7	-8.9	14.6	55.4*
COP(=O)(OC)c1ccc(NCc2cc(O)ccc2O)cc1	/	/	/	15.3	/
O=C(Nc1ccc2[nH]ccc2c1)c1cccs1	/	42.3	/	62.6*	18.0
COc1ccc(CC(=O)Nc2cc(S(=O)(=O)N3CCCCC3)ccc2OC(C)C)cc1OC	/	/	/	-11.9	/
COc1cccc(NC(=O)C2CCN(C(=O)[C@@H]3Cc4ccccc4CN3)CC2)c1	/	/	/	-16.9	-0.3
Cn1cc([N+](=O)[O-])c(C(=O)Nc2ccc(C3CCCCC3)cc2)n1	23.8	46.0	-18.8	60.9*	12.5
CCOC(=O)c1cnc(-n2nc(C)cc2C)nc1NC1CCCC1	/	27.7	/	12.9	5.2
COc1cc(/C=N/NC(N)=O)ccc1OCC(=O)N1C(C)CCCC1C (centres undefined)	-4.2	11.3	-4.8	-2.1	62.3*
O=C1/C(=C/c2cccc([N+](=O)[O-])c2)CCc2ccccc21	22.7	23.4	12.8	12.4	-5.0
COc1cccc(-c2nc3ccc(O)cc3c(=O)o2)c1	11.0	12.5	-13.2	-1.6	51.9*
Oc1cccc(-c2nnc(-c3cccc(O)c3)nn2)c1	/	/	/	87.8*	/
Cc1cccc(/C(N)=N/OC(=O)c2ccc(Cl)cc2Cl)c1	-2.9	45.6	-69.1	62.3*	?
O=C(CSc1nc2c(c(=O)n1-c1ccccc1)SCC2)N1CCOCC1	8.2	9.3	10.3	3.9	11.6
CC[C@@H](C)[C@H](CN[C@H](CNC)C(C)C)NC[C@@H](C)c1ccc(CC(C)C)cc1	/	/	/	64.5*	1.7
COc1cccc(-n2c(SCC(=O)N3CCc4ccccc43)nnc2-c2c[nH]c3ccccc23)c1	-4.1	5.6	5.1	59.2*	12.1
CCOc1cc(C(=O)OCc2ccc(OC)cc2)ccc1OCC(=O)N1CCOCC1	/	/	/	-5.4	/
CCOC(=O)[C@]12CCC=C1N(Cc1cccc3ccccc13)C(=O)[C@H](CC(=O)N1CCN(C(=O)C3CC3)CC1)C2	/	/	/	-2.1	/
O=c1cc2c(nn1Cc1ccc(F)cc1)-c1ccccc1CC2	-1.0	15.3	-3.4	-4.5	-2.1
CN(C)c1cccc(/C=C(\C#N)c2ccccc2)c1	/	6.1	/	49.5*	-9.1
Cc1cc(C2=NNC(=NC3CC3)SC2)c(C)n1-c1ccccc1F	101.8*	63.9*	88.8*	94.5*	24.4
NC(=O)N1CCN(C(=O)c2ccco2)CC1	-6.4	4.4	-1.8	3.3	50.8*
Cc1cc(C)nc(NC(=O)/C=C/c2ccccc2Cl)n1	19.2	-0.9	1.5	7.8	-20.4
CCCCC(CC)CN=C(N)NC(N)=NCCCCCCN=C(N)NC(N)=NCC(CC)CCCC (centres undefined)	/	/	/	94.9*	/
SMILES	STAT3 blocker	PPC-1+TRAIL kill	STAT1 inh	TRAIL sens C8	Platelet DG rel
CC1(c2nnnn2-c2ccc3c(c2)OCCO3)CCC(=O)N1C1CCN(Cc2ccccc2)CC1 (centres undefined)	/	/	/	6.8	/
COc1ccc(-c2cc(=O)oc3c(O)c(O)ccc23)cc1	/	/	/	1.6	1.8
O=C(Oc1ccccc1)c1ccc(COC(=O)c2cnccn2)cc1	-3.0	12.8	2.8	2.4	41.1
Cc1ccc(CC(=O)Nc2cccnc2)cc1	8.1	5.3	2.3	-8.8	-2.5
O=C1Nc2ccccc2N(C(=O)c2ccc(-c3ccccc3)cc2)C1c1nc2ccccc2[nH]1 (centres undefined)	/	/	/	73.6*	/
Cc1ccc(NC(=O)CNc2ccccc2N2CCCC2=O)cc1S(=O)(=O)N1CCCCC1	/	/	/	-0.5	/
